Assay results as given in the supplement of paper PMC12350171.
Structures can show the parent of a compound that is named as a salt. Values without a mark were called inactive.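 The calls were made as follows: active = AUC significantly below DMSO controls by Student t-fit with adjusted P under 0.01; inactive = not significantly reduced.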

System: Haemophilus parainfluenzae
Assay: growth AUC normalised to DMSO control (fraction of control); higher = less growth inhibition, active = hit call of the paper
Details: 20 µM
Summary of the method: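 For the AUC endpoint, growth curves were integrated by the trapezoidal rule up to the exponential-to-stationary transition and normalised to DMSO controls on the same plate. The curves came from OD578 readings taken hourly for 24 h, in three biological replicates. Pathogens had been passaged anaerobically twice and inoculated at an OD578 of 0.01 into pre-reduced mGAM plates carrying 20 μM compound and 1% DMSO, sealed with breathable membranes. Medium for Haemophilus parainfluenzae also contained hemin and NAD.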

| SMILES | growth AUC normalised to DMSO control |
| --- | --- |
| Cc1onc(-c2ccccc2)c1C(=O)N[C@@H]1C(=O)N2[C@@H]1SC(C)(C)[C@@H]2C(=O)O [Oxacillin sodium] | 0.928 |
| Cc1ccc(NC(=O)c2ccc(CN3CCN(C)CC3)cc2)cc1Nc1nccc(-c2cccnc2)n1 [Imatinib] | 1.09 |
| NC(=O)c1ncn([C@@H]2O[C@H](CO)[C@@H](O)[C@H]2O)n1 [Ribavirin] | 1 |
| O=C(CCNNC(=O)c1ccncc1)NCc1ccccc1 [Nialamide] | 1.01 |
| Nc1ccc(O)c(C(=O)O)c1 [Mesalamine] | 1.05 |
| CC(C)(O/N=C(\C(=O)N[C@@H]1C(=O)N2C(C(=O)[O-])=C(C[n+]3ccccc3)CS[C@H]12)c1csc(N)n1)C(=O)O [Ceftazidime pentahydrate] | 0.079 (active) |
| CN1Cc2c(N)cccc2C(c2ccccc2)C1 (configuration not stated) [Nomifensine maleate] | 0.915 |
| c1ccc2[nH]c(-c3cscn3)nc2c1 [Tiabendazole] | 1.06 |
| CC(CN(C)C)CN1c2ccccc2Sc2ccccc21 (configuration not stated) [Trimeprazine tartrate] | 0.94 |
| N[C@@H](Cc1cc(I)c(Oc2ccc(O)c(I)c2)c(I)c1)C(=O)O [Liothyronine] | 0.943 |
| CC(=O)Oc1ccccc1C(=O)Oc1ccccc1C(=O)O [Acetylsalicylsalicylic acid] | 0.885 |
| CCOc1ccccc1OC(c1ccccc1)C1CNCCO1 (configuration not stated) [Reboxetine mesylate] | 1.01 |
| CNCCCC12CCC(c3ccccc31)c1ccccc12 [Maprotiline hydrochloride] | 0.979 |
| NS(=O)(=O)c1cc(C2(O)NC(=O)c3ccccc32)ccc1Cl (configuration not stated) [Chlorthalidone] | 1.01 |
| Cc1c(C)c2c(c(C)c1O)CCC(C)(COc1ccc(CC3SC(=O)NC3=O)cc1)O2 (configuration not stated) [Troglitazone] | 0.984 |
| CCCOc1cc(N)ccc1C(=O)OCCN(CC)CC [Propoxycaine hydrochloride] | 1.04 |

| SMILES | growth AUC normalised to DMSO control |
| --- | --- |
| N#Cc1ccc(C(c2ccc(C#N)cc2)n2cncn2)cc1 [Letrozole] | 1.01 |
| CC(C)(C)NC(=O)[C@H]1CC[C@H]2[C@@H]3CC[C@H]4NC(=O)C=C[C@]4(C)[C@H]3CC[C@]12C [Finasteride] | 1.06 |
| CCc1cccc(CC)c1NC(=O)CN(CC(=O)O)CC(=O)O [Etifenin] | 1.01 |
| NNCCc1ccccc1 [Phenelzine sulfate] | 1.02 |
| CC(=O)[C@H]1CC[C@H]2[C@@H]3C[C@H](C)C4=CC(=O)CC[C@]4(C)[C@H]3[C@@H](O)C[C@]12C [Medrysone] | 0.955 |
| Cc1[nH]c(=O)c(C#N)cc1-c1ccncc1 [Milrinone] | 0.987 |
| O=C(O)c1ccccc1OP(=O)(O)O [Fosfosal] | 0.998 |
| COc1c(O[C@@H]2O[C@H](CO)[C@@H](O)[C@H](O)[C@H]2O)cc2c(c1OC)-c1ccc(SC)c(=O)cc1[C@@H](NC(C)=O)CC2 [Thiocolchicoside] | 0.996 |
| CN(C)CCCOc1nn(Cc2ccccc2)c2ccccc12 [Benzydamine hydrochloride] | 0.964 |
| CCCCCN(CCCCC)C(=O)C(CCC(=O)O)NC(=O)c1ccc(Cl)c(Cl)c1 (configuration not stated) [Lorglumide sodium salt] | 0.982 |
| O=C(O)[C@H]1/C(=C/CO)O[C@@H]2CC(=O)N21 [Clavulanate potassium salt] | 1.06 |
| CC(=O)OCC(=O)[C@@]1(O)CC[C@H]2[C@@H]3CCC4=CC(=O)CC[C@]4(C)[C@@]3(F)[C@@H](O)C[C@@]21C [Fludrocortisone acetate] | 1.02 |
| C[C@]1(Cn2ccnn2)[C@H](C(=O)O)N2C(=O)C[C@H]2S1(=O)=O [Tazobactam] | 1.02 |
| Clc1ccc(C(c2ccccc2Cl)C(Cl)Cl)cc1 (configuration not stated) [Mitotane] | 1.01 |
| CC(=O)[C@H]1CC[C@H]2[C@@H]3C=CC4=CC(=O)CC[C@@]4(C)[C@@H]3CC[C@]12C [Dydrogesterone] | 1.02 |
| O=C1c2ccccc2S(=O)(=O)N1CCCCN1CCN(c2ncccn2)CC1 [Ipsapirone] | 0.979 |
